Screening results (PubChem BioAssay)
GLP1R ag: GLP-1 receptor (human) agonism; Potency, µM (titrated, usually from 45.6 µM), for the others: at the highest dose activation, actives largely listed as activators; P43220; AID 624172; HEK293 GLP-1R CRE-luciferase, luminescence, 4-6 h; cells express a hypersensitive GLP-1R form; 380,000 compounds, 0.007% hits; further: % of control where 0% means no effect
Target sequence (P43220 whole entry, looked up): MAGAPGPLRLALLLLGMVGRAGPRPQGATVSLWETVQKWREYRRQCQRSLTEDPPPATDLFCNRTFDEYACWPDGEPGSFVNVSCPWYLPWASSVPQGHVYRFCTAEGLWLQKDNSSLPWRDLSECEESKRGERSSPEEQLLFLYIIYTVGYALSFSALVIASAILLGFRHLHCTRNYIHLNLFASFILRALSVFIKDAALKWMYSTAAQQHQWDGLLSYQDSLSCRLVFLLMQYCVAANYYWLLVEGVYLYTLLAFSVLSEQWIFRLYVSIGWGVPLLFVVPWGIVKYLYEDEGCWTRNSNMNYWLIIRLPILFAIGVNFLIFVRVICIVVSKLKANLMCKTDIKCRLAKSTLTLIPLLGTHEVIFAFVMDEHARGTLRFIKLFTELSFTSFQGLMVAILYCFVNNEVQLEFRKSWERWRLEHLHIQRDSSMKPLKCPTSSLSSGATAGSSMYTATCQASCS
GLP1R inv ag: GLP-1 receptor (human) inverse agonism; Potency, µM (titrated, usually from 38.3 µM), inactives show at the highest dose activity change, negative = inhibition, usual class: inhibitors; 410,000 compounds, 1.6% hits; P43220; HEK293 GLP-1R CRE-luciferase, luminescence, 24 h; GLP-1R form is constitutively active; further: on the % scale 0 is the no-effect control and ±100 the full control effect; nearly all actives have a fitted effect of over 55% in size
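Luminescence readout: a drop in cAMP-driven luciferase signal flags inverse agonism at a constitutively active GLP-1R stably expressed in HEK293. Compound exposure lasted 24 hr at 37 deg C, 5% CO2.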
HEK293 tox: cytotoxicity in counter-screen for GLP-1R inverse agonists. 410,000 compounds, 0.13% hits. HEK293 cAMP-luciferase reporter cells, luminescence, 24 h. Potency, µM (top dose mostly 38.3 µM), for inactives: at the top dose activity change, negative = inhibition, most hits filed as inhibitors;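 further: loss of luciferase light is scored as toxicity; on the % scale 0 is the no-effect control and ±100 the full control effect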
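MLSMR compounds, 24 hr on cells at 37 deg C/5% CO2; luminescence after luciferase reagent (12 min RT). Inhibition counted as the undesired cytotoxic outcome.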
* = called active by the depositor; ? = inconclusive; . = not tested or not shown; [ ] = dose if it differs, or a comment. This is a sample that favours compounds with a hit; in the whole collection about 1.7% have one here. The call rests on the fitted dose curve; in most records, active means well fitted curve in the direction sought with a large enough effect; inconclusive means small, poorly fitted or top-dose-only effect, or another doubt; inactive means no such curve, though single readings can be large; an effect the other way counts as inactive or inconclusive. Potency means the concentration at half of the fitted maximal effect.

SMILES | GLP1R ag | GLP1R inv ag | HEK293 tox
CC1CN(C/C(=N\O)C23CC4CC(CC(C4)C2)C3)CC(C)O1 (stereo not given) | 17% | ? | 10%
Cc1nc2nc(C)n(CCN3CCOCC3)c(=O)c2c(-c2cccc([N+](=O)[O-])c2)c1C(=O)CCCCCCCCCCN1CCC(c2ccccc2)(c2ccccc2)CC1 | -9% | 2.8µM* | ?
Cc1ccc(C)c(NC(=O)CN(CCc2ccccc2)S(=O)(=O)c2ccccc2)c1 | . | -12% | -9%
CCc1nc2c(OCc3ccc(C(F)(F)F)cc3)cccn2c1N(C)C(=O)C1CC1 | -7% | 14µM* | -7%
CN=C(Nc1cc(Cl)ccc1Cl)SC1CC(=O)N(c2ccc(C(=O)OC)cc2)C1=O (stereo not given) | -4% | 4µM* | -22%
CCCC(=NC(C)CC)C1=C(O)CC(c2ccccc2)CC1=O (stereo not given) | 10% | 10µM* | 8%
O=[N+]([O-])c1ccc(/C=N/NC(=S)Nc2ccccc2F)o1 | 3% | 4% | ?
Cc1ccc(-n2cc(-c3ccccc3)c3c(N4CCCCC4)ncnc32)cc1 | . | -1% | -4%
O=C(O)c1cccc(N(CCO)CCO)c1 | 5% | 0% | -5%
Cc1ccc2nc(N)[nH]c(=O)c2c1Sc1ccncc1 | 0% | . | .
C(=N\Nc1nc2ccccc2[nH]1)/c1ccccn1 | -12% | ? | 11µM*
O=S(=O)(c1ccccc1Cl)N1CCC(Cc2ccccc2)CC1 | 6% | 7.9µM* | 40%
O=C(NCCC1=CCCCC1)NC12CC3CC(CC(C3)C1)C2 | -5% | 5.6µM* | 16%
CC1(C)C([N+](=O)[O-])C(c2ccc(Cl)cc2)NC(c2ccc(Cl)cc2)C1[N+](=O)[O-] (stereo not given) | -5% | 10µM* | 38%
CC1=C(C(=O)OCc2ccccc2)C(c2ccc(C)cc2)NC(=O)N1 (stereo not given) | -4% | -13% | -10%
CCOc1cc(C2C3=C(CC(C)(C)CC3=O)N(C)C3=C2C(=O)CC(C)(C)C3)ccc1O | 11% | 14% | -10%
Cc1ccc(-c2nc3ccccc3nc2NN)cc1 | 15% | 14% | 3%
CCN(CC)C1CC(=O)N(c2cccc(Cl)c2)C1=O (stereo not given) | 9% | 0% | 4%
CCOC(=O)C1(Cc2cccc(Cl)c2)CCCN(C(=O)c2ccco2)C1 (stereo not given) | 9% | ? | -6%
Cc1ccc(Nc2cc(C)nc(NCc3ccccc3)n2)cc1 | 11% | ? | ?
CCCc1ccc(-c2cc(C(=O)N3CCN(c4ccccn4)CC3)c3ccccc3n2)cc1 | -2% | 3.2µM* | -13%
COc1ccc(-c2ocnc2C(=O)NCc2nn(-c3ccccc3)nc2C)cc1 | 5% | 10µM* | 3%
CCn1nc(C(=O)Nc2nc(-c3ccccn3)cs2)c2ccccc2c1=O | -2% | ? | ?
CCCCCN1C(C(=O)c2ccccc2)=C(OC(=O)CC)c2ccccc2S1(=O)=O | . | 13µM* | -12%
CCCCCCSc1cccc(-c2nc3ccccn3c2NCc2ccccc2)c1 | 4% | ? | -8%
SMILES | GLP1R ag | GLP1R inv ag | HEK293 tox
CC(=NNC(=O)c1ccncc1)c1ccc2ccccc2c1O | -4% | ? | 38%
S=c1nc[nH]c2c1cnn2-c1ccccc1 | 16% | 11% | -1%
COc1cc(NC(=O)CN2C(=O)NC3(CCOc4ccccc43)C2=O)cc(OC)c1 (stereo not given) | 7% | -24% | -5%
CCOC(=O)C(C)N1C(=O)S/C(=C/c2cc(C)n(-c3ccncc3)c2C)C1=O (stereo not given) | 7% | ? | -23%
COc1ccc(N(Cc2ccccc2)S(=O)(=O)c2cccc(C(=O)NCC3CCCO3)c2)cc1 (stereo not given) | 13% | ? | -2%
CC1=Nc2cc(C(=O)NCCc3ccc(Cl)cc3)ccc2Sc2c(C)ccc(C)c21 | 13% | 2.8µM* | ?
COc1cccc(NC(=O)CN(C)C(=O)c2ccc(S(=O)(=O)Nc3ccccc3F)cc2)c1 | 2% | -16% | -17%
CCCC(=O)N(c1ccc2oc3c(c2c1)CCCC3)S(=O)(=O)c1ccc(CC)cc1 | -5% | ? | -11%
Cc1cccc(-c2nnc(SCC(=O)Nc3ncccn3)n2C)c1 | -4% | 7% | 0%
COc1ccc2[nH]c(=O)cc(C(=O)O)c2c1 | -1% | 2% | 11%
O=C(NCc1ccc(Cl)c(Cl)c1)c1cc(C2CCCCN2C(=O)OCCF)on1 (stereo not given) | -5% | ? | -4%
O=C(COC(=O)CC1CC2CCC1C2)NCc1ccc(F)cc1 (stereo not given) | 16% | -14% | -17%
COc1ccccc1NC(=S)NCCc1ccc(Cl)cc1 | 4% | 5µM* | 8%
COc1ccc(C)cc1S(=O)(=O)N1CCCC(C(=O)NC2CC2)C1 (stereo not given) | -2% | 13% | 12%
CCOc1ccc(/C=N/NS(=O)(=O)c2ccc(C)cc2)cc1OC | 7% | 20% | 0%
COc1ccc(C(OCC(O)CNC(C)c2ccccc2)c2ccc(OC)cc2)cc1 (stereo not given) | 9% | 10µM* | ?
Cc1ccc(-n2nnnc2SCC(=O)N2CCc3ccccc3C2)c(C)c1 | -3% | 0% | -14%
CCCCCCN1C[C@@H](n2cc(COC(=O)c3ccccc3)nn2)[C@H](O)C[C@@H]1c1ccc(OC)cc1 | -3% | 14µM* | -23%
OC(C#Cc1ccccc1)(c1ccccc1)c1ccccc1 | 15% | 4.5µM* | ?
S=C(NCc1cccs1)Nc1cc(Cl)cc(Cl)c1 | 1% | 8.9µM* | ?
NS(=O)(=O)c1cccc(NC(=O)COC(=O)CN2C(=O)c3ccccc3C2=O)c1 | -7% | 6% | -2%
Cc1c(C(=O)N(Cc2cccc(F)c2)C2CCS(=O)(=O)C2)oc2cc(Br)ccc12 (stereo not given) | . | ? | 1%
O=C(Nc1c(Cl)cccc1Cl)c1cccc2c1C(=O)N(C1CCCCC1)C2 | 0% | -7% | 0%
CC(C)c1ccc(-c2nn(-c3ccccc3)cc2C2C(C#N)=C(N)OC3=C2C(=O)CC(C)(C)C3)cc1 (stereo not given) | -11% | 13µM* | -30%
Cc1ccc(C2NC(c3ccc(C)cc3)C([N+](=O)[O-])C(C)(C)C2[N+](=O)[O-])cc1 (stereo not given) | 1% | ? | 45%
CC1(c2ccc(OC(F)F)cc2)NC(=O)N(CC(=O)Nc2ccc(F)cc2)C1=O (stereo not given) | 17% | ? | -13%
O=Cc1cc2ccccc2nc1SCc1ccc(Cl)cc1 | 4% | 0% | ?
